High-throughput results: PubChem BioAssay, The Scripps Research Institute Molecular Screening Center
Hits are enriched below; roughly 0.9% of the tested compounds scored in any of these assays.
PPARg SRC-3 ag: promotes SRC-3 coactivator recruitment by human PPARgamma; P37231; biochemical PPARgamma/SRC-3 coactivator recruitment assay; activation, % at 8 µM; actives 0.26% (n = 200,000); AID 731; in the data active = activation above about 23%;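 also: 0% = DMSO and 100% = reference agonist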
Target sequence (P37231 whole entry, looked up): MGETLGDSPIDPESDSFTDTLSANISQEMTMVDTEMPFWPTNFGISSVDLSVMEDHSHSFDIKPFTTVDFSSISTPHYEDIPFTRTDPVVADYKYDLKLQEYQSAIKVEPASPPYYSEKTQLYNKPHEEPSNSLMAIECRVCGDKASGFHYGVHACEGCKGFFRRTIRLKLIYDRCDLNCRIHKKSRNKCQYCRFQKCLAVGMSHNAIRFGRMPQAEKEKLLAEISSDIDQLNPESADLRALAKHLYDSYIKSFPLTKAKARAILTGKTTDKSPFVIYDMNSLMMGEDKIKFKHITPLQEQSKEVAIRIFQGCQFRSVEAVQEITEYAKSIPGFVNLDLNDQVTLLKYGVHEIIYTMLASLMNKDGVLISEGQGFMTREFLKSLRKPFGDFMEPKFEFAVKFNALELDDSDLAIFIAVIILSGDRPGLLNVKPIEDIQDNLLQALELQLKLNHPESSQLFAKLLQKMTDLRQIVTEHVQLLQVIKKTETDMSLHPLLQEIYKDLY
SRC1 TRFRET art: counter-screen for PPARgamma SRC-1 recruitment agonists: TR-FRET artefact; TR-FRET ratio at 8 µM; actives 0.34% (n = 99,000); TR-FRET detection artefact counter-screen, emission ratio; stronger effect = higher value; in the data active = TR-FRET ratio above about 2300
PPARg SRC2 recr: PPARgamma-driven SRC-2 recruitment agonism; activation, % at 8 µM; PPARgamma LBD-SRC-2 recruitment, biochemical; P37231; actives 0.34% (n = 200,000);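 also: 0% = vehicle and 100% = reference agonist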
PPARg SRC-1 ag: agonists of human PPARgamma SRC-1 coactivator recruitment; P37231; PPARgamma-SRC-1 coactivator recruitment biochemical assay; activation, % at 8 µM; actives 0.41% (n = 200,000); in the data active = activation above about 19%;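 also: 0% = DMSO and 100% = reference agonist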
TR-FRET SRC-2 ct: counter-screen for PPARgamma SRC-2 recruitment agonists: TR-FRET artefact | stronger effect = higher value | TR-FRET ratio at 8 µM | actives 0.4% (n = 200,000); in the data active = TR-FRET ratio above about 2000
SRC3 TRFRET art: TR-FRET artefact, counter-screen to PPARgamma/SRC-3 agonist assay; PPARgamma/SRC-3 format; stronger effect = higher value; TR-FRET ratio at 8 µM; actives 0.39% (n = 99,000); in the data active = TR-FRET ratio above about 2000
PPARg SRC2 conf: human PPARgamma SRC-2 recruitment agonism, confirmation. shares compounds with PPARg SRC-3 ag. biochemical SRC-2 recruitment by PPARgamma. activation, % at 8 µM. actives 52% (n = 790). AID 1297;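 also: 0% = vehicle alone and 100% = reference agonist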
PPARg SRC1 ag: confirmation of agonists of SRC-1 recruitment by human PPARgamma. shares compounds with PPARg SRC-3 ag. PPARgamma–SRC-1 coactivator recruitment biochemical assay. activation, % at 8 µM. actives 43% (n = 790). AID 1300; in the data active = activation above about 20%;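 also: 0% = vehicle wells and 100% = reference agonist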
PPARg SRC3 ag: confirmation of agonists of SRC-3 recruitment by human PPARgamma | shares compounds with PPARg SRC-3 ag | biochemical PPARgamma-SRC-3 coactivator recruitment, agonist mode | activation, % at 8 µM | actives 29% (n = 790); in the data active = activation above about 24%;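 also: 0% = vehicle wells and 100% = reference agonist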
Starred values were filed as active, the others as inactive; x = not tested or not shown. Rule as the data show it, unless noted: active = activation above about 22%; inactive = the rest.

SMILES | PPARg SRC-3 ag | SRC1 TRFRET art | PPARg SRC2 recr | PPARg SRC-1 ag | TR-FRET SRC-2 ct | SRC3 TRFRET art | PPARg SRC2 conf | PPARg SRC1 ag | PPARg SRC3 ag
O=[N+]([O-])c1ccc(N/N=C/c2ccc[nH]2)cc1 | 12 | 2294 | 28* | 17 | 1763 | 1831 | 6 | 8 | 5
Cc1ccc(-c2cc(C(=O)N(C)Cc3cnn(C)c3C)c3cc(Br)ccc3n2)cc1 | 10 | 1935 | 6 | 7 | 1910 | 2046 | x | x | x
Oc1ccccc1CNc1ccc2c(c1)OCCO2 | 7 | 2053 | 12 | 21* | 1679 | 1582 | 5 | 3 | 3
[O-]/C(=C(\C(=S)NCc1ccccc1)[n+]1ccccc1)c1ccc(Cl)s1 | 1 | 1666 | -4 | 4 | 1561 | 1713 | x | x | x
CCOC(=O)c1c(NC(=O)COc2ncnc3ccccc23)sc(C(C)=O)c1C | 11 | 2218 | 25* | 13 | 1682 | 1991 | 16 | 14 | 10
Cc1ccc(/C=[N+](\[O-])c2ccc(N(C)C)cc2)c2nsnc12 | 11 | 2222 | 10 | 27* | 1862 | 1884 | 17 | 12 | 8
Cn1c(=O)cc(SCC(=O)NCc2ccc(F)cc2)c2ccccc21 | 16 | 2122 | 18 | 25* | 2135* | 2264* | 22* | 18 | 15
COCCCn1c(=S)[nH]c2sc3c(c2c1=O)CCCS3 | 36* | 3194* | 44* | 43* | 2732* | 2497* | 57* | 40* | 38*
COc1cc(OC)cc(C(=O)N[C@H](C(=O)OCC(=O)Nc2ccc(F)c(F)c2F)C(C)C)c1 | -2 | 1688 | 2 | 9 | 1665 | 1611 | x | x | x
N#Cc1ccc(-c2ccc(F)cc2)nc1SCC(=O)Nc1sc2c(c1C#N)CCC2 | 9 | x | 2 | 20* | 1696 | x | 21 | 10 | 10
Fc1cccc(Cc2noc(CN3CCC(c4ccncc4)CC3)n2)c1 | 1 | 1846 | -3 | 2 | 1440 | 1508 | x | x | x
CN(C(=O)CO/N=C/c1ccc(OC(F)F)cc1)C1CCS(=O)(=O)C1 (stereo not drawn) | 5 | 2030 | 11 | 4 | 1566 | 1632 | x | x | x
CNC(=S)N1N=C(c2ccc(OC)cc2)CC1c1ccc(Cl)cc1Cl (stereo not drawn) | 16 | 3403* | 7 | 22* | 2360* | 3446* | 18 | 12 | 12
Cc1ccc(NC(=O)COc2ccc(S(=O)(=O)N3CCOCC3)cc2)cc1 | -10 | x | 0 | -10 | 1498 | x | x | x | x
CCn1c(CN2CCN(Cc3ccc(C)cc3)C(CCO)C2)nc2ccccc21 (stereo not drawn) | -2 | 1555 | 3 | -9 | 1419 | 1385 | x | x | x
COC(=O)c1ccccc1NC(=S)N(Cc1ccc2c(c1)OCO2)Cc1cc2ccc(OC)cc2[nH]c1=O | -1 | 1854 | 13 | -5 | 1721 | 2123* | x | x | x
COc1ccc(CCn2c(-c3ccc(Cl)cc3)n[nH]c2=S)cc1OC | 8 | 1922 | 5 | 4 | 1399 | 1596 | x | x | x
C=CCSC1=Nc2cc(OC)c(OC)cc2C2=NC(=O)CN12 | 10 | 1868 | 15 | 21* | 1797 | 1730 | 29* | 18 | 18
COc1ccc2c(C)cc(=S)[nH]c2c1 | 15 | 2499* | 22* | 32* | 1987* | 2185* | 6 | 6 | 4
CCn1c(=O)cc(SCC(=O)N(C)Cc2ccccc2)c2ccccc21 | 34* | x | 47* | 32* | 2336* | x | 42* | 28* | 27*
COc1ccc(NC(=O)c2sc(=S)[nH]c2N)cc1 | 28* | x | 4 | 16 | 1621 | x | 12 | 11 | 7
CCSC1=N/C(=C\c2ccc(OC)cc2)C(=O)N1 | 8 | 1935 | -2 | 8 | 1665 | 1829 | x | x | x
Cc1ccc(S(=O)(=O)c2c(CO)c(-c3ccccc3)nn2C)cc1 | 34* | 1892 | 10 | 17 | 1327 | 1207 | 11 | 16 | 18
Cn1c(=O)cc(SCC(=O)Nc2cccnc2)c2ccccc21 | 93* | x | 62* | 66* | 3288* | x | 28* | 17 | 18
COc1ccccc1NC(=O)CSc1ncnc2c1oc1ccccc12 | 13 | x | 2 | -5 | 1618 | x | x | x | x
SMILES | PPARg SRC-3 ag | SRC1 TRFRET art | PPARg SRC2 recr | PPARg SRC-1 ag | TR-FRET SRC-2 ct | SRC3 TRFRET art | PPARg SRC2 conf | PPARg SRC1 ag | PPARg SRC3 ag
CCOC(=O)c1sc(-c2ccc(OC)cc2)cc1NC(C)=O | 14 | 2390* | 22* | 18 | 1849 | 2089* | 43* | 30* | 32*
CCCCSc1cnn(-c2ccccc2)c(=O)c1SCCCC | 45* | x | 28* | 24* | 1992* | x | 40* | 24* | 26*
CCOc1ccc(NC(=O)Nc2cc(-c3ccccc3)sc2C(=O)OC)cc1 | -1 | 1837 | 1 | 5 | 1494 | 1594 | x | x | x
Cc1onc(-c2ccccc2Cl)c1C(=O)Nc1nnc(-c2ccc(Br)cc2)s1 | 25 | x | 28* | 29* | 2175* | x | 32* | 18 | 20
CC(=O)c1ccc(-c2ccc(C(=O)N3CCCc4ccccc43)o2)cc1 | 11 | 1817 | 7 | 6 | 1686 | 1636 | x | x | x
Cn1c(=O)cc(SCC(=O)N2CCN(Cc3ccc4c(c3)OCO4)CC2)c2ccccc21 | 72* | x | 33* | 50* | 2161* | x | 25* | 12 | 18
CCOCCCNC(=O)/C(C#N)=C/c1ccc(Cl)c([N+](=O)[O-])c1 | 30* | 1865 | 11 | 16 | 1826 | 1683 | 10 | 19 | 20
CCCn1c(NC(=O)c2ccc(F)cc2)nc2ccccc21 | 3 | 1892 | 2 | -1 | 1479 | 1516 | x | x | x
CCN(CC(=O)Nc1ccc([N+](=O)[O-])cc1OC)c1ccccc1 | 3 | x | 2 | 0 | 1733 | x | x | x | x
COc1ccc(OC)c(S(=O)(=O)N2CCC(C(=O)Nc3cccc(C(F)(F)F)c3)CC2)c1 | 8 | x | 1 | 5 | 1628 | x | x | x | x
Cc1ccc(NC(=O)/C(C#N)=C(\N)C(Cl)(Cl)Cl)nc1 | 6 | 2295 | 5 | 0 | 1564 | 1577 | x | x | x
CS(=O)(=O)N1N=C(c2cccs2)CC1c1ccco1 (stereo not drawn) | 0 | 1914 | 13 | 7 | 1652 | 1571 | x | x | x
CCOc1cccc(C2C(C(=O)c3ccc(C)o3)=C(O)C(=O)N2c2nccs2)c1 (stereo not drawn) | 22 | x | 27* | 22* | 2000* | x | 13 | 8 | 8
Brc1ccc(-c2nn3c(-c4ccco4)nnc3s2)o1 | 115* | x | 99* | 75* | 3538* | x | 76* | 52* | 53*
